# Assay outcomes (PubChem)
# NALP3 yeast inh – inhibitors of NALP3 inflammasome in yeast. Yeast reconstituted NLRP3/ASC/caspase-1, beta-gal luminescence, 24 h. actives 0.39% (n = 330,000). AID 2825. inhibition, % at 10 µM;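 active = inhibition of 50% or more; inactive = inhibition below 50%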;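 also: plate controls were induced DMSO wells for no effect and uninduced yeast grown without galactose for full effect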
# tim23-1 inh – inhibits growth of tim23-1 mutant yeast. inhibition, % at 20 µM. S. cerevisiae tim23-1 growth, BacTiter-Glo luminescence, 24 h. AID 463212. actives 1.3% (n = 330,000);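 active = growth inhibition of the mutant yeast at or above 50%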;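 also: temperature-sensitive mutant grown at 25 °C; plate controls were DMSO-treated mutant yeast for no effect and medium wells lacking yeast for full effect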
# tim10-1 inh – growth inhibitors of tim10-1 mutant yeast; S. cerevisiae tim10-1 ts strain growth, BacTiter-Glo, 24 h; inhibition, % at 20 µM; actives 2.2% (n = 330,000); AID 463190;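 active = inhibition of at least 40%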;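 also: mutant grown at 25 °C; 0% = DMSO wells with yeast and 100% = wells holding no yeast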
# SKKanGAS inh – SKKanGAS growth inhibition. S. pyogenes SKKanGAS, kanamycin growth, BacTiter-Glo, 6 h. inhibition, % at 7.5 µM. actives 1.3% (n = 300,000);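 active = mean replicate score, as percent of positive control median, at least 50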;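 also: strain carries kanamycin resistance gene driven by streptokinase promoter and grows in 40 µg/ml kanamycin; loss of luminescence reflects streptokinase promoter inhibition or plain growth inhibition; 0% = median of DMSO wells and 100% = positive control at its reference dose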
# TIM10 inh – inhibits growth of TIM10 yeast strain; S. cerevisiae TIM10 strain growth, BacTiter-Glo luminescence, 24 h; inhibition, % at 10 µM; actives 1.4% (n = 330,000); AID 463195;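 active = inhibition of 40% or more at the single tested concentration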;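 also: wild-type TIM10 isogenic control strain grown at permissive 25 °C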
# PfHsp90 set2 – growth inhibition of yeast expressing Plasmodium Hsp90. inhibition, % at 9.4 µM. S. cerevisiae expressing PfHsp90, BacTiter-Glo ATP, 48 h; yeast lacking PDR1 and PDR3 efflux regulators. actives 0.32% (n = 310,000);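 active = every replicate shows inhibition above about 80%, whatever the replicate mean, limit read from the data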;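 also: 0% = DMSO neutral controls and 100% = 20 µM radicicol positive controls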
# tim10-1 conf – confirmation of tim10-1 mutant yeast growth inhibitors; shares compounds with tim10-1 inh; S. cerevisiae tim10-1 ts strain growth, BacTiter-Glo, 24 h; inhibition, % at 20 µM; actives 56% (n = 7,400); AID 463213;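 active = inhibition of yeast growth at or above a set limit in either of two repeat tests at 20 µM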;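 also: tim10-1 mutant grown at permissive 25 °C to find synthetic lethal compounds; 0% = DMSO yeast wells and 100% = medium wells without yeast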
# * = called active by the depositor; ? = inconclusive; nt = no result shown. This is a sample that favours compounds with a hit; in the whole collection about 4.5% have one here.
SMILES,NALP3 yeast inh,tim23-1 inh,tim10-1 inh,SKKanGAS inh,TIM10 inh,PfHsp90 set2,tim10-1 conf
CN1CCN(c2nc(-c3ccccc3)c3cc(Cl)ccc3n2)CC1,13,26,42*,3,37,-109,18
O=C(NCC1CCCO1)c1nn2c(C(F)(F)F)cc(-c3cc(Br)cs3)nc2c1Br (stereo not given),13,5,-7,-5,5,-9,nt
CN(C)c1ccccc1C(=O)c1ccccc1N(C)C,9,24,40*,-6,30,12,22
Cc1ccc(C)c(N2CCN(C(=O)C(Cc3ccccc3)n3cccc3)CC2)c1 (stereo not given),7,35,27,14,15,0,nt
COc1cnc(-c2ccccn2)nc1Sc1ccc(Cl)cc1,40,36,43*,?,38,nt,30
Cc1ccc(-n2[nH]c(C)c(/C=N/Nc3ccc([N+](=O)[O-])cc3[N+](=O)[O-])c2=O)cc1,23,34,49*,24,24,34,35*
Cc1ccn2c(NC(C)(C)C)c(-c3cccs3)nc2c1,16,42,44*,3,19,-10,27
N#CCc1ccc(Oc2ncc(C(F)(F)F)cc2Cl)cc1,-9,39,48*,-4,31,-13,28
O=C(CCN1C(=O)S/C(=C\c2ccccc2)C1=O)N1CCOCC1,-9,2,52*,-5,25,-14,31
CCCCCCCCCCCCN1[C@@H](CC(=O)O)c2cc(C(F)(F)F)ccc2S1(=O)=O,4,4,64*,89*,-4,-3,14
O=C(N(c1ccccn1)c1ccccn1)C12CC3CC(CC(C3)C1)C2,1,32,42*,7,1,2,28
N#C/C(=C\c1ccc(OCC(N)=O)cc1)C(=O)NC1CC1,17,-4,-14,-5,-1,5,nt
CC(=O)NC(CC(C)C)C(=O)O (stereo not given),nt,nt,nt,nt,nt,6,nt
CC(=O)CSc1nnc(-c2ccc(S(=O)(=O)N3CCC(C)CC3)cc2)o1,-2,29,42*,3,29,6,24
CN(Cc1ccccc1)C(=O)CCC1CCN(S(C)(=O)=O)CC1,14,6,23,-2,2,-10,nt
COc1ccc(C(=O)OC(C)C(=O)NC2CCCCC2C)cc1S(=O)(=O)N1CCOCC1 (stereo not given),13,-3,11,-7,9,-5,nt
COc1ccccc1/C=C/C(=O)c1ccc(Cl)cc1,-15,26,32,-13,33,2,nt
C=CCN(CC=C)C(=O)c1ccc(OC2CCN(C(C)=O)CC2)c(OC)c1,7,10,4,5,-10,9,nt
CCN1CCN(C(=O)c2cccc(OC3CCN(S(C)(=O)=O)CC3)c2)[C@@H](C)C1=O,14,2,2,4,5,3,nt
COc1cc(C(C[N+](=O)[O-])c2c(C)[nH]c3ccccc23)ccc1O (stereo not given),10,25,26,8,29,23,nt
O=C(Nc1nc(-c2cc(F)ccc2F)cs1)C1=COCCO1,28,32,46*,1,27,nt,30
CC1CCCCC1n1c(=S)[nH]c2ccccc2c1=O (stereo not given),0,38,42*,4,34,nt,3
CC1CCN(c2nc(-c3ccccc3)cc(C(F)(F)F)n2)CC1,23,15,15,?,0,nt,nt
CN(C)CCCN(C(=O)c1ccc(C(=O)c2ccccc2)cc1)c1nc2c(F)cccc2s1,13,18,47*,-2,19,6,13
N#Cc1cc(-c2ccccc2)nc(NN)n1,23,30,29,-3,23,0,nt
